The record followed here is the supplement of paper PMC11417369.

Whole data set: some 25,000 sequences, median “ln(normalized median fluorescence intensity)” near 7.1, cut for the highest 2% near 10. The list comes from a sample in which the highest values are over-represented; it also holds similar and randomly drawn sequences.

The test system of the test is PfSIP2 AP2 domain 1 (GST-tagged). As to the kind of experiment: gcPBM binding intensity (ln(normalized median fluorescence intensity)); higher = stronger DNA binding. The procedure, abridged:
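Binding intensity values are the highest Masliner-normalised natural-log median intensity among replicate spots of either probe orientation. The binding step lasted 1 h in 1× PBS with 1% milk, 0.2 mg/ml BSA, 0.5% salmon testes DNA and 0.03% Triton X-100, using GST-tagged P. falciparum DNA-binding domains expressed in E. coli on an Agilent 4 × 180k array of primer-extended double-stranded 36-bp intergenic genomic probes plus negative controls. Alexa488 anti-GST antibody and a 488 nm scan detected bound protein.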
As to “TTAATAGGTCGAAGTAGTACATAAAAATATATATAT [XGTACX_site5960]”, the “gcPBM binding intensity (ln)” value turned out to be 8.1.

As to “CAATATTTGTTATGGGTGCAAACCGCATATATATAA [GTGCAC_site9543]”, the “gcPBM binding intensity (ln)” value was 11.

On to “AATAATAATAAAAAGGTGCTGAAATATTTTTATTAT [GTGCAC_site9763]”, for which the “gcPBM binding intensity (ln)” value turned out to be 8.38.

CATATAATTTTATGGGTGCATTTTTTTGTAAGACCA: the “gcPBM binding intensity (ln)” value worked out at 11.1.

As for “TATGTAATAAATAGTACACACACACCGATATATATA [CACACA_site8389]”, the “gcPBM binding intensity (ln)” value came out at 7.46.

“TCCTTATTTATATAATGTACTTTTTTTTTTCATTTT [XGTACX_site4275]”: the “gcPBM binding intensity (ln)” value was determined as 6.92.

Consider “AAATAAAAAGGGTGCACACAAAAATATATATATATA [CACACA_site1728]”, for which the “gcPBM binding intensity (ln)” value stood at 12.4.

For the sequence TCATAGGGGTAGAAGGTGCAATAAAAAAGAAGAAAA, the “gcPBM binding intensity (ln)” value amounted to 10.7.

In the case of “AATTTGGTGTGTGTAAAAGTATGTGTCTATATTTAT [GTGCAC_negctrl_site166]”, the “gcPBM binding intensity (ln)” value turned out to be 7.11.

For CCATGTAGTGAATAGGTGCATATCAAAAAAAAAAAA, the “gcPBM binding intensity (ln)” value was determined as 11.

For “TAAGAAATTGAGCGCACACATACATCTGTGGGATGG [CACACA_site1548]”, the “gcPBM binding intensity (ln)” value is 6.71.

Turning to “AGCAAGACGGGGTGCACACAAACTAATATGCCGAAT [CACACA_site159]”, the “gcPBM binding intensity (ln)” value was determined as 12.1.

“AGTTATTTTTATATTTCACACACATATACTTTTACA [CACACA_site9357]”: the “gcPBM binding intensity (ln)” value was found to be 7.21.

ATATATTTTATATGTGTGCACTATATATATATATAT: the “gcPBM binding intensity (ln)” value came out at 10.2.

With “TAAGAAATAAATAGTACACACATAGACACACGCACA [CACACA_site6821]”, the “gcPBM binding intensity (ln)” value came to 8.

As for “TAATAATAATTAAATTGTACATATAATATAATATAA [XGTACX_site8554]”, the “gcPBM binding intensity (ln)” value came to 7.15.

With “TAAATATGCTCACAGATGCACTAACACATTTTTATA [GTGCAC_site9997]”, the “gcPBM binding intensity (ln)” value was 8.14.

As for “ATTCCTTGGTTGTATAGTACTTTGGTTAAACATAAA [XGTACX_site6967]”, the “gcPBM binding intensity (ln)” value is 7.4.

With “TTAACATCTTCGTTGACACACAAAAAAAAAAATAAT [CACACA_site1819]”, the “gcPBM binding intensity (ln)” value was determined as 7.1.

Regarding “AAAAAAAATATGAAAACACACATATATAAATAAATA [CACACA_site113]”, the “gcPBM binding intensity (ln)” value came out at 6.89.

In the case of TTTAGTGAGTTTGTTGTGCACTGAAAAAATTACAAT, the “gcPBM binding intensity (ln)” value came to 10.5.

With “TTTTGCAATAATGTTGCACACTAAATAGTCATATAT [CACACA_site7977]”, the “gcPBM binding intensity (ln)” value came out at 7.61.

For the sequence ATATATATATATGTAGTGCATTTTATATATAATATT, the “gcPBM binding intensity (ln)” value worked out at 9.01.

As for “CCATGTCACAATTTTTCACACACAAAATTTATATAC [CACACA_site8628]”, the “gcPBM binding intensity (ln)” value worked out at 7.39.

On to ATATATATTATCATTGTGCACTTATTTATATACCTT, for which the “gcPBM binding intensity (ln)” value was 10.5.

TGAGCACAAATACAGGTGCATATAAAATATATGACG: the “gcPBM binding intensity (ln)” value came to 10.5.

For the sequence “AAAATTAAAAAAATAAATACATTATATAATTAAAAA [CACACA_negctrl_site1426]”, the “gcPBM binding intensity (ln)” value came out at 6.77.

As for GGTATTTATGGACGCGTGCACACACATATGAACAAA, the “gcPBM binding intensity (ln)” value was found to be 9.35.

As for “ACAAATATGAGAAATTGTACATATAATAAAATAGTA [XGTACX_site2573]”, the “gcPBM binding intensity (ln)” value amounted to 6.93.

As to “CCCCATATAATGAACACACACACTCCTCATAATTAA [CACACA_site628]”, the “gcPBM binding intensity (ln)” value was found to be 7.15.

Turning to “ATATGTACAAGTTATACACACATGTACAGTTATATA [CACACA_site6706]”, the “gcPBM binding intensity (ln)” value is 7.11.

With ATGGTTATATTTGAAGTGCAAAAAAAAATATATGTA, the “gcPBM binding intensity (ln)” value came out at 8.55.

Take TATATATATATATGAGTGCATATGTGTAATATAAAA: the “gcPBM binding intensity (ln)” value amounted to 9.27.

For the sequence “ATATTTATAAATTGCACACAAATAATAACATTATAT [CACACA_site5322]”, the “gcPBM binding intensity (ln)” value amounted to 7.13.

With “ATTTATTTATTTATATGTACATATATATATATATAT [XGTACX_site339]”, the “gcPBM binding intensity (ln)” value was 9.54.

Regarding “ATAAAAGAATAAATAAAACACATATATATATATATA [XGTACX_negctrl_site31]”, the “gcPBM binding intensity (ln)” value stood at 9.43.

Regarding “TGAACATATTAAAATTGTACATATGCACAATATGTA [XGTACX_site6801]”, the “gcPBM binding intensity (ln)” value was determined as 7.44.

“AATAGAAAAAAATAAGTGCATTTTGGTATTCATCAT [GTGCAC_site9614]”: the “gcPBM binding intensity (ln)” value came to 8.14.

Turning to CATAAATAAGCTTTAGTGCATTATATTTAAATTTTT, the “gcPBM binding intensity (ln)” value worked out at 7.29.

As for “TTATTTTCTTTCTATGCACACGCACGTATTTGCCCA [CACACA_site9104]”, the “gcPBM binding intensity (ln)” value was 7.91.

Take “TAAATATATAAATACACACAAACATACATATATATA [CACACA_site4050]”: the “gcPBM binding intensity (ln)” value was 7.55.

“AAAATACACGATAGTTGTACATTAAATGTATACAAT [XGTACX_site360]”: the “gcPBM binding intensity (ln)” value came to 6.91.

On to “TTTATATCATTTCTTAAAAAAAAGGAGGTAATAGAC [TGCATGCA_negctrl_site555]”, for which the “gcPBM binding intensity (ln)” value amounted to 8.44.

For the sequence “ATATTATAGATATACACACACACATGCATGCACATA [CACACA_site6203]”, the “gcPBM binding intensity (ln)” value was found to be 8.64.

For the sequence “TATAAACGCACCTACACACACAACGTAAATGCATTG [CACACA_site7120]”, the “gcPBM binding intensity (ln)” value worked out at 10.6.

On to “AAGGATTATTTTAATCGTACATGTGTAAATAATATA [XGTACX_site6177]”, for which the “gcPBM binding intensity (ln)” value was found to be 6.98.

Take “ATATATATATAGTGCACACTTAAGAATATAAAGAGG [CACACA_site1151]”: the “gcPBM binding intensity (ln)” value was found to be 10.1.

With “AACATACCCATATACACACACACATAAATACAGATA [CACACA_site4744]”, the “gcPBM binding intensity (ln)” value turned out to be 7.3.

With “ATATTATATATATACACACACACATGCATGCACCTA [CACACA_site106]”, the “gcPBM binding intensity (ln)” value came out at 11.1.

In the case of “TCTTTAAAAAAAAAAAAAAAAAATTCCAAATAAATA [TGCATGCA_negctrl_site538]”, the “gcPBM binding intensity (ln)” value came out at 6.72.

Turning to “TTATTTTAATAACCTACACACATTTTGTATATTTTA [CACACA_site4000]”, the “gcPBM binding intensity (ln)” value came to 6.81.

As for “TGTTTTATTTATTAAGCACACGCGATTTAAAAAATA [CACACA_site981]”, the “gcPBM binding intensity (ln)” value was 6.79.

For the sequence “AAAATTAATATCTTGGTGCATTTTTTAATATTATTA [GTGCAC_site9638]”, the “gcPBM binding intensity (ln)” value was 10.

On to TTTTTTTTTTTTTTGGTGCGTTTATATATAAATATA, for which the “gcPBM binding intensity (ln)” value turned out to be 8.81.

For the sequence “AACAAGTTGCATGGTGCACACATGTATTTATATCTA [CACACA_site5414]”, the “gcPBM binding intensity (ln)” value stood at 11.8.

Take TTTTTTGTTACAACAGTGCAAAAAAACCTTAATGTT: the “gcPBM binding intensity (ln)” value turned out to be 7.84.

On to AAAAAAAATTATGAAGTGCATTAGTGAATTTGATTG, for which the “gcPBM binding intensity (ln)” value came to 9.16.

TACGTCTTTTTTTTGGTGCATAATTTTTTTGTACAA: the “gcPBM binding intensity (ln)” value was found to be 10.9.

As to “AGGTGCTTAATATATACACACATACAGATATATATA [CACACA_site5552]”, the “gcPBM binding intensity (ln)” value was determined as 7.6.

Turning to “TACACCCATAGACACACACACACGCATAAAAAAAAA [CACACA_site8428]”, the “gcPBM binding intensity (ln)” value came out at 7.55.

Regarding “ATATTACTAATTAATGGTACACGTTATAATAAACTA [XGTACX_site7051]”, the “gcPBM binding intensity (ln)” value worked out at 7.12.

As to “TATTGAATAAAATGCACACGCATGCGTTATTTATTA [CACACA_site3479]”, the “gcPBM binding intensity (ln)” value came out at 6.9.

For the sequence “CCTTTCACATATAATACATGCATTATTATATATGAA [TGCATGCA_site287]”, the “gcPBM binding intensity (ln)” value came out at 7.51.

For “GACACCCATAAATATACACACGCACAACACAAAATA [CACACA_site8944]”, the “gcPBM binding intensity (ln)” value came to 7.67.

Turning to “ATCATTCCACTTTTCACACATATCTCTATTTCTATC [CACACA_site4723]”, the “gcPBM binding intensity (ln)” value worked out at 7.37.

Consider “ATTAGTTTACACATATGTACATATATTACAACAAAA [XGTACX_site275]”, for which the “gcPBM binding intensity (ln)” value was found to be 7.34.

On to “ATTTCCCCAACGTGGGTGCATATATTTATGTGTGAA [GTGCAC_site9439]”, for which the “gcPBM binding intensity (ln)” value turned out to be 11.1.

As to ACGGAAAAAGAAAAGGTGCATATGGACACAATATAT, the “gcPBM binding intensity (ln)” value was found to be 11.3.

For the sequence “TATTTTATATGATAGGTGCATTTTTTTTTTTTTTTT [GTGCAC_site9757]”, the “gcPBM binding intensity (ln)” value is 10.8.
